Drawing on PubChem BioAssay (NCATS), this text covers Potency and activity change, negative = inhibition for 39 molecules.

Molecules are shown by their SMILES. Inconclusive results are not listed. A call without a number means that no potency is given here. Active and inactive are the calls of the source. The call rests on the fitted dose curve; in most records, active means well fitted inhibition curve with a large enough effect; inconclusive means small, poorly fitted or top-dose-only effect; inactive means flat fitted curve, though single readings scatter.

Chain of Calcium and integrin-binding protein 1 (Homo sapiens) (Q99828 whole entry, looked up): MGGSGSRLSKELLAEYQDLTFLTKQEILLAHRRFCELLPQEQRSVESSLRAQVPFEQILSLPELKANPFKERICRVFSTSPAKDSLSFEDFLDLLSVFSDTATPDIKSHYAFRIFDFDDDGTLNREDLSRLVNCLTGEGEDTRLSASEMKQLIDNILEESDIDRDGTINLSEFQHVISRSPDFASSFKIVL

This assay has as its target Calcium and integrin-binding protein 1 (Homo sapiens) (UniProt Q99828). Kind of assay: Primary qHTS for Identification of Calcium Integrin Binding Protein 1 (CIB1) Competitor (AID 1508620).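 Further: GST tagged CIB1 binding a fluorescein labelled alphaIIb integrin peptide tracer; top concentration of the series differs between compounds.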 To be noted: CIB1-GST / FITC-alphaIIb peptide fluorescence polarization; series mostly up to 57.7 µM. Put shortly:
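CIB1-GST (1 uM final) and compound incubated 15 min at room temperature before adding FITC-alphaIIb peptide tracer (100 nM final). Competition for binding read by fluorescence polarization (ex 480, em 540) after another 15 min at room temperature.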
For orientation: qHTS replaces the single test concentration by a dilution series.
Regarding `C=CC1(C)CC(O)C2(CCC3C(C)(C(=O)O)CCCC3(C)C2=O)C1` (centres undefined), the Potency entry was “inactive”.

Regarding `Nc1ncnc2c1ncn2[C@H]1CCCO1`, the Potency entry is “inactive”.

For `C/C=C/C1=CC2=CC(=O)C(C)(O)C(OC(=O)c3c(C)cc(O)cc3O)C2CO1` (centres undefined), the Potency entry was “inactive”.

For `CC1NC(=O)C(Cc2c[nH]c3ccccc23)NC1=O` (centres undefined), the Potency result was “inactive”.

Consider `CC1(C)C(=O)C(C)(C)c2cc(C(=O)Nc3ccc(C(=O)O)cc3)ccc21`, for which the Potency result was “inactive”.

For the molecule `CC1OC(OC2C(CO)OC(OCC3OC(OC(=O)C45CCC(C)(C)CC4C4=CCC6C7(C)CCC(OC8OC(C(=O)O)C(O)C(OC9OC(CO)C(O)C(O)C9O)C8O)C(C)(C)C7CCC6(C)C4(C)CC5)C(O)C(O)C3O)C(O)C2O)C(O)C(O)C1O` (centres undefined), the activity change, negative = inhibition was 0.696% [at 12.4 µM] (inactive).

For the molecule `CC1(CO)CC[C@]2(C(=O)O[C@@H]3O[C@H](CO)[C@@H](O)[C@H](O)[C@H]3O)CC[C@]3(C)C(=CCC4[C@@]5(C)C[C@H](O)[C@H](O[C@@H]6OC[C@@H](O)[C@H](O)[C@H]6O)[C@@](C)(CO)C5CC[C@]43C)C2C1` (some centres undefined), the Potency result was “inactive”.

In the case of `CC1(C)O[C@]23C[C@H]1C[C@H](OC(=O)c1ccoc1)[C@]2(C)[C@@H](OC(=O)c1ccoc1)CCC3(C)O` (some centres undefined), the Potency result is “inactive”.

With `CC(C)Nc1cc(-c2c[nH]c(C(=O)N[C@H](CO)c3cccc(Cl)c3)c2)c(Cl)cn1`, the Potency result was “inactive”.

Regarding `Cc1ccc(Sc2cncc3sc(C(N)=O)cc23)cc1`, the Potency entry was “inactive”.

In the case of `COc1cc(C(O)C(CO)Oc2ccc(CCCO[C@@H]3O[C@@H](C)[C@H](O)[C@@H](O)[C@H]3O)cc2OC)ccc1O` (some centres undefined), the Potency entry is “inactive”.

As for `CC(C)(C)NCC(O)COc1cccc2c1CCCC2=O` (centres undefined), the Potency entry is “inactive”.

For `CC(=O)NC(C(=O)OC1CCC(C)(C)C2CC=C3C(=O)OCC3(O)C12C)C(C)C` (centres undefined), the Potency result was “inactive”.

With `CC1=C(C)C(=O)OC(C(C)(O)C2CCC3C4CC=C5CC(OC6OC(COC7OC(CO)C(O)C(O)C7O)C(O)C(O)C6O)CC(O)C5(C)C4CCC32C)C1` (centres undefined), the Potency result was “inactive”.

Regarding `COC1CC(=O)CCC(C)OC(=O)CC1O` (centres undefined), the Potency entry is “inactive”.

For the molecule `CC(C)C(=O)O[C@@H]1[C@@H](O)[C@@H](O[C@H]2O[C@H](CO)[C@@H](O)[C@H](O)[C@H]2O)O[C@H](CO)[C@H]1O`, the Potency entry is “inactive”.

`CC(=O)OC(CSC1CCC(=O)OC(C)CCC(=O)C1)C(=O)O` (centres undefined): the Potency entry is “inactive”.

Regarding `C[C@@H]1O[C@@H](O[C@H]2[C@H](O[C@H]3CC[C@@]4(C)C(CC[C@]5(C)C4CC=C4[C@@H]6CC(C)(C)CC[C@]6(C(=O)O)CC[C@]45C)[C@]3(C)CO)OC[C@H](O)[C@@H]2O)[C@H](O)[C@H](O[C@@H]2OC[C@@H](O)[C@H](O)[C@H]2O)[C@H]1O` (some centres undefined), the Potency entry was “inactive”.

With `C/C=C1\[C@H](O[C@@H]2O[C@H](CO)[C@@H](O)[C@H](O)[C@H]2O)OC=C(C(=O)OC)[C@H]1CC(=O)OC`, the Potency result is “inactive”.

With `N#CC1C(=O)Nc2scc(-c3ccc(-c4ccccc4O)cc3)c2C1=O` (centres undefined), the Potency result is “inactive”.

`COc1cc(/C=C/C(=O)OC2CC(C)=C(C(=O)O)/C2=C/CO[C@@H]2O[C@H](CO)[C@@H](O)[C@H](O)[C@H]2O)ccc1O` (some centres undefined): the Potency result is “inactive”.

As to `COc1ccc2c(c1)O[C@H](O[C@@H]1O[C@H](CO)[C@@H](O)[C@H](O)[C@H]1O)C(=O)N2`, the Potency entry is “inactive”.

For `O=C1Nc2ccc(O)cc2O[C@H]1O[C@@H]1O[C@H](CO)[C@@H](O)[C@H](O)[C@H]1O`, the Potency result is “inactive”.

In the case of `O=C1[C@H](O[C@@H]2O[C@H](CO)[C@@H](O)[C@H](O)[C@H]2O)Oc2ccccc2N1O`, the Potency entry is “inactive”.

For `C[C@@H](Nc1cc(NS(=O)(=O)N2CCC2)nc(SCc2cccc(F)c2F)n1)[C@@H](O)CO`, the Potency result is “inactive”.

For the molecule `CC(C)(O)/C=C1/C(=O)C(C)(C)C(=O)C(C)(C)C1(O)O[C@@H]1O[C@H](COC(=O)c2cc(O)c(O)c(O)c2)[C@@H](O)[C@H](O)[C@H]1O` (some centres undefined), the Potency entry is “inactive”.

On to `COc1cc(C(=O)OC[C@H]2O[C@H](O[C@@]3(CO)O[C@@H](CO)[C@H](O)[C@H]3O)[C@H](O)[C@@H](O)[C@@H]2O)ccc1O`, for which the Potency result was “inactive”.

In the case of `CC(C#N)C(C)O[C@@H]1O[C@H](CO)[C@@H](O)[C@H](O)[C@H]1O` (some centres undefined), the Potency entry is “inactive”.

With `CC1=CC(=O)C2C(C)(C)CC(O)CC2(C)C1CO` (centres undefined), the Potency result is “inactive”.

Consider `CC1(C)O[C@@]2(C)CC[C@@H]1C[C@@H]2OC1OC(CO)C(O)C(O)C1O` (some centres undefined), for which the Potency entry was “inactive”.

Consider `CN[C@@H]1[C@@H](O)[C@@H](O[C@@H]2[C@@H](O)[C@H](O[C@H]3O[C@H](CN)[C@@H](O)[C@H](O)[C@H]3O)[C@@H](N)C[C@H]2NC(=O)[C@@H](O)CN)OC[C@]1(C)O`, for which the Potency entry is “inactive”.

For the molecule `NCCOCCOCCNC(=O)Cc1ccc(Nc2nc(NCc3ccc(F)cc3)nc(NCC3CCCCC3)n2)cc1`, the Potency entry was “inactive”.

Turning to `CC1(C)CC[C@]2(C(=O)O[C@@H]3O[C@H](CO)[C@@H](O)[C@H](O)[C@H]3O)CC[C@]3(C)C(=CCC4[C@@]5(C)C[C@@H](O)[C@H](O)C(CO)(CO)C5CC[C@]43C)C2[C@@H]1O` (some centres undefined), the Potency result is “inactive”.

Take `C=C1CC[C@@H]2[C@](C)(CC[C@H](O)[C@@]2(C)CCC=C(C)C)[C@@H]1Cc1c[nH]c2ccccc12`: the Potency result was “inactive”.

`CN(C)C/C=C/C(=O)Nc1ccc(C(=O)Nc2cccc(Nc3ncc(Cl)c(-c4c[nH]c5ccccc45)n3)c2)cc1`: the Potency entry was “inactive”.

Regarding `C=C1C[C@]23C[C@H]1CC[C@H]2[C@]1(C)CCC[C@@]2(CO)C(=O)O[C@H]([C@H]21)[C@@H]3O`, the Potency result is “inactive”.

As for `C[C@@H]1O[C@@H](O[C@H]2[C@H](OC(C#N)c3ccc(O)cc3)O[C@H](CO)[C@@H](O)[C@@H]2O)[C@H](O)[C@H](O)[C@H]1O` (some centres undefined), the Potency entry was “inactive”.

With `CC(C)(O)C1CC=C(C(=O)OCC2OC(Oc3c(O)cc(C(=O)O)cc3O)C(O)C(O)C2O)CC1` (centres undefined), the Potency entry was “inactive”.

On to `C=C[C@H]1[C@H](O[C@@H]2O[C@H](CO)[C@@H](O)[C@H](O)[C@H]2O)OC=C(C(=O)OC)[C@H]1C[C@@H]1N[C@H](C(=O)O)Cc2c1[nH]c1ccccc21`, for which the Potency entry is “inactive”.
